Among the data in the supplement of paper PMC9262897, “Low-cost anti-mycobacterial drug discovery using engineered E. coli” (Nature Communications, 2022) are growth values, retold here.

The structures appear in SMILES notation. Where a name gives a salt, the structure may show the parent alone. ± gives the standard deviation of the averaged measurements.

This experiment concerns E. coli TESEC Mtb Alr. Kind of experiment: growth (OD600 after 10 h); higher = more growth (less inhibition). Conditions: compound 0.1 mM. The procedure: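 TESEC Mtb Alr E. coli, or the Alr+ wild-type control, in 384-well plates with Prestwick library compounds at 0.1 mM and 1% DMSO, across arabinose induction levels of 1E3 to 1E7 nM. Growth is read as OD600 after 10 h at 37 °C in triplicate biological replicates.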

Where [1] appears, read: arabinose 1000 nM, raw OD600 reference: median of DMSO wells 0.294, cell-free background 0.041.
Setting [2] is: arabinose 10000 nM, raw OD600 reference: median of DMSO wells 0.264, cell-free background 0.041.
Where [3] appears, read: arabinose 100000 nM, raw OD600 reference: median of DMSO wells 0.201, cell-free background 0.041.
Setting [4] is: arabinose 1000000 nM, raw OD600 reference: median of DMSO wells 0.193, cell-free background 0.041.
The mark [5] stands for this setting: arabinose 10000000 nM, raw OD600 reference: median of DMSO wells 0.146, cell-free background 0.041.

Regarding `CC(C)COCC(CN(Cc1ccccc1)c1ccccc1)N1CCCC1` (stereo not given) [Bepridil hydrochloride], the growth is 0.03953 ± 0.00038 under setting [1]; 0.03937 ± 0.00031 under setting [2]; 0.04057 ± 0.00029 under setting [3]; 0.03933 ± 5.8e-05 under setting [4]; 0.0411 ± 0.0014 under setting [5].

As to `CC(=O)Oc1ccccc1C(=O)Nc1ncc([N+](=O)[O-])s1` [Nitazoxanide], the growth reads like this: under setting [1], 0.0462 ± 0.0042; under setting [2], 0.0417 ± 0.00046; under setting [3], 0.0425 ± 0.0013; under setting [4], 0.0434 ± 0.0042; under setting [5], 0.0448 ± 0.0011.

`CCCCC1=NC2(CCCC2)C(=O)N1Cc1ccc(-c2ccccc2-c2nnn[nH]2)cc1` [Irbesartan]: the growth came out at 0.227 ± 0.0037 under setting [1]; 0.21 ± 0.011 under setting [2]; 0.121 ± 0.0023 under setting [3]; 0.0979 ± 0.0024 under setting [4]; 0.13 ± 0.0027 under setting [5].

The compound `CCN(CC)CCCC(C)Nc1c2ccc(Cl)cc2nc2ccc(OC)cc12` (stereo not given) [Quinacrine dihydrochloride hydrate] gave a growth under setting [1] of 0.0775 ± 0.016; a growth under setting [2] of 0.0444 ± 0.00085; a growth under setting [3] of 0.104 ± 0.0031; a growth under setting [4] of 0.04497 ± 0.00023; a growth under setting [5] of 0.1 ± 0.0037.

As to `O=C1NCN(c2ccccc2)C12CCN(CCCC(c1ccc(F)cc1)c1ccc(F)cc1)CC2` [Fluspirilen], the growth under setting [1] amounted to 0.044 ± 0.0032; the growth under setting [2] came out at 0.0402 ± 0.00092; the growth under setting [3] was found to be 0.0775 ± 0.0044; the growth under setting [4] amounted to 0.0438 ± 0.0018; the growth under setting [5] stood at 0.0681 ± 0.0024.

Compound `c1coc(CNc2ncnc3nc[nH]c23)c1` [6-Furfurylaminopurine] registered a growth under setting [1] of 0.29 ± 0.014; a growth under setting [2] of 0.252 ± 0.0053; a growth under setting [3] of 0.209 ± 0.027; a growth under setting [4] of 0.181 ± 0.0069; a growth under setting [5] of 0.138 ± 0.0046.

`Clc1ccc(CO/N=C(\Cn2ccnc2)c2ccc(Cl)cc2Cl)c(Cl)c1` [Oxiconazole Nitrate]: the growth is, setting by setting: under setting [1], 0.0489 ± 0.0051; under setting [2], 0.0625 ± 0.0013; under setting [3], 0.0581 ± 0.003; under setting [4], 0.0621 ± 0.0011; under setting [5], 0.0621 ± 0.0089.

As for `C[C@]1(Cn2ccnn2)[C@H](C(=O)O)N2C(=O)C[C@H]2S1(=O)=O` [Tazobactam], the growth was determined as 0.0404 ± 0.0022 under setting [1]; 0.0384 ± 0.0001 under setting [2]; 0.045 ± 0.0019 under setting [3]; 0.18 ± 0.015 under setting [4]; 0.074 ± 0.0014 under setting [5].
